Eight compounds from PubChem BioAssay (NCI) can be followed below.

Some test systems named below: SK-MEL-2 melanoma; EKVX NSCLC; SN12C renal; UO-31 renal; TK-10 renal; ACHN renal; CAKI-1 renal; A498 renal; MOLT-4 leukemia; SR leukemia; RPMI-8226 leukemia; OVCAR-8 ovarian; OVCAR-5 ovarian; OVCAR-4 ovarian; SK-OV-3 ovarian; IGROV1 ovarian; OVCAR-3 ovarian; HS 578T breast; NCI/ADR-RES ovarian; CCRF-CEM leukemia.
What all share (experiment): NCI-60 one-dose screen, 48 h (100 = growth as untreated, 0 = no growth, -100 = all killed)
Holding throughout (conditions): 10 µM unless noted

SMILES strings stand for the structures. Compounds without any hit were thinned out: in the full panel of roughly 83,000, 20% have a hit.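 Interpretation: 100, growth as untreated; towards 0, rising growth inhibition; 0, no net growth; 0 to -100, cell death. Compounds scoring below 10 were considered active.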 A number with no mark means an inactive call. Active and inactive are the calls of the source.

In the case of `COc1ccc(/C(C)=C(\c2ccc(Cl)cc2)c2ccc(OCCN(C)C)cc2)cc1F`, the growth with SK-MEL-2 melanoma is 105%; in the assay on EKVX NSCLC, 81.6%; in the assay on SN12C renal, 70.6%; with UO-31 renal, 54.7%; in the assay with TK-10 renal it was 59.1%; in the assay with ACHN renal, 92%. For the same compound, the growth was 56.2% with CAKI-1 renal; 98.5% with A498 renal; 39.5% in the assay on MOLT-4 leukemia; -32% (active) in the assay with SR leukemia; -29.2% (active) with RPMI-8226 leukemia; 65.5% with OVCAR-8 ovarian. Besides, the growth was 78% in the assay on OVCAR-5 ovarian; 56.1% in the assay on OVCAR-4 ovarian; 92.9% with SK-OV-3 ovarian; 47.6% in the assay on IGROV1 ovarian; 64.7% in the assay on OVCAR-3 ovarian; 64.3% in the assay with HS 578T breast. For the same compound, the growth in the assay on NCI/ADR-RES ovarian was 78.9%.

With `C=C(CNCCc1ccc(O)cc1)[C@@H]1CC[C@]2(COC3CCCCO3)CC[C@]3(C)[C@H](CC[C@@H]4[C@@]5(C)CCC(N)C(C)(C)[C@@H]5CC[C@]43C)[C@@H]12` (some centres not stated), the growth was -82.9% (active) in the assay on SK-MEL-2 melanoma; -74.6% (active) in the assay with EKVX NSCLC; -85.2% (active) in the assay on SN12C renal; -96.8% (active) in the assay with UO-31 renal; -90.7% (active) in the assay with TK-10 renal; -99% (active) in the assay on ACHN renal. For the same compound, the growth with CAKI-1 renal was -91.8% (active); in the assay on A498 renal it was -98.7% (active); in the assay on CCRF-CEM leukemia it was -64.1% (active); in the assay with RPMI-8226 leukemia, -64.9% (active); in the assay with OVCAR-8 ovarian it was -61.6% (active); in the assay on OVCAR-5 ovarian, -90.6% (active). The growth is -77.5% (active) with OVCAR-4 ovarian; -95.1% (active) in the assay on SK-OV-3 ovarian; -82.1% (active) in the assay on IGROV1 ovarian; -87% (active) in the assay on OVCAR-3 ovarian; -49.5% (active) in the assay on HS 578T breast; -67.1% (active) in the assay with NCI/ADR-RES ovarian.

In the case of `Oc1[nH]c2ccccc2c1/C=c1/cc2c(c(-c3ccc(F)cc3)n1)=Nc1ccccc1-2`, the growth with SK-MEL-2 melanoma is -3.73% (active); in the assay with EKVX NSCLC, 38.2%; with SN12C renal, -0.749% (active); with UO-31 renal, -12.1% (active); in the assay with TK-10 renal, 16.3%; with ACHN renal, -43.4% (active). The growth in the assay with CAKI-1 renal was 14.8%; in the assay with A498 renal, -4.07% (active); with MOLT-4 leukemia, -15.6% (active); in the assay on SR leukemia, 10%; in the assay with RPMI-8226 leukemia, -40.5% (active); in the assay on OVCAR-8 ovarian, -19.6% (active). Further, the growth in the assay with OVCAR-5 ovarian is 0.0696% (active); in the assay with OVCAR-4 ovarian it was -65.1% (active); in the assay with SK-OV-3 ovarian, -7.93% (active); in the assay on IGROV1 ovarian, -7.94% (active); in the assay on OVCAR-3 ovarian, -77% (active); in the assay on HS 578T breast, -7.82% (active). In addition, the growth in the assay with NCI/ADR-RES ovarian is -18.7% (active).

As to `C[C@@H]1CC[C@@H]2[C@@H]1[C@H](OC(=O)c1ccc3ccccc3c1)[C@]1(C3CCCCC3)C[C@@H](OC(=O)CO)[C@@]2(C)O1`, the growth with SK-MEL-2 melanoma is 69.5%; with EKVX NSCLC, 62%; with SN12C renal it was 24%; in the assay with UO-31 renal, -43.6% (active); with TK-10 renal it was 79.2%; in the assay on ACHN renal it was 7.83% (active). In addition, the growth is -31% (active) in the assay with CAKI-1 renal; -85% (active) in the assay with A498 renal; 48.3% with CCRF-CEM leukemia; 31.4% in the assay with RPMI-8226 leukemia; 18.5% with OVCAR-8 ovarian; 89.4% in the assay on OVCAR-5 ovarian. For the same compound, the growth in the assay on OVCAR-4 ovarian is 55.5%; in the assay on SK-OV-3 ovarian, 75.4%; in the assay on IGROV1 ovarian, 71.1%; in the assay on OVCAR-3 ovarian it was 73.6%; in the assay with HS 578T breast, -32.1% (active); with NCI/ADR-RES ovarian, 14.6%.

As for `C=C1c2c(C)nn(-c3ccc(NC(C)=O)cc3)c2N(C)C23CC1C1(C)c4c(C)nn(-c5ccc(NC(C)=O)cc5)c4N(C)C(C)(CC12)C3` (configuration not stated), the growth in the assay on SK-MEL-2 melanoma is 36.6%; in the assay with EKVX NSCLC, 24.9%; with SN12C renal it was 45.6%; with UO-31 renal, 24.2%; in the assay with TK-10 renal, 37.3%; in the assay with ACHN renal it was 19.4%. Besides, the growth in the assay with CAKI-1 renal is 32.8%; with A498 renal it was 60.3%; in the assay with CCRF-CEM leukemia, 8.28% (active); in the assay on RPMI-8226 leukemia it was -50.5% (active); in the assay on OVCAR-8 ovarian, 40.8%; in the assay on OVCAR-5 ovarian, 78.1%. Besides, the growth was 35% in the assay on OVCAR-4 ovarian; 48.5% in the assay with SK-OV-3 ovarian; 64.8% with IGROV1 ovarian; 34.3% in the assay with OVCAR-3 ovarian; 62.6% in the assay on HS 578T breast; 43.4% in the assay with NCI/ADR-RES ovarian.

On to `CC(=O)NCC(=O)Nc1ccc(-c2nnc3ccccn23)nc1.CC(=O)NCC(=O)Nc1ccc(-c2nnc3ccccn23)nc1.[Pt+2]`, for which the growth was 91.4% with SK-MEL-2 melanoma; 110% in the assay with EKVX NSCLC; 106% with SN12C renal; 106% with UO-31 renal; 103% with TK-10 renal; 103% with ACHN renal. Moreover, the growth in the assay with CAKI-1 renal is 115%; in the assay on A498 renal, 101%; in the assay on MOLT-4 leukemia, 96.9%; in the assay with SR leukemia, 104%; in the assay on RPMI-8226 leukemia, 108%; in the assay on OVCAR-8 ovarian, 94.3%. Also, the growth in the assay on OVCAR-5 ovarian is 114%; in the assay on OVCAR-4 ovarian, 119%; with SK-OV-3 ovarian, 112%; with IGROV1 ovarian, 106%; with OVCAR-3 ovarian, 107%; in the assay with HS 578T breast, 104%. The growth with NCI/ADR-RES ovarian is 106%.

`CC(C)n1nc(C#Cc2cccc(NC(=O)c3cccc(C(F)(F)F)c3)c2)c2c(N)ncnc21`: the growth in the assay with SK-MEL-2 melanoma is -65.2% (active); in the assay on EKVX NSCLC, 1.52% (active); with SN12C renal it was -8.6% (active); with UO-31 renal, -51.4% (active); with TK-10 renal, -56.8% (active); in the assay on ACHN renal, -31.9% (active). Further, the growth with CAKI-1 renal is -40.9% (active); with A498 renal it was -80.6% (active); in the assay on CCRF-CEM leukemia, 11.8%; in the assay on RPMI-8226 leukemia, -11.8% (active); in the assay on OVCAR-8 ovarian it was -12.7% (active); in the assay on OVCAR-5 ovarian it was -27.5% (active). Moreover, the growth in the assay with OVCAR-4 ovarian is 11.4%; in the assay on SK-OV-3 ovarian, -51.6% (active); in the assay on IGROV1 ovarian it was -61.6% (active); with OVCAR-3 ovarian it was 1.38% (active); in the assay with HS 578T breast, -31.2% (active); in the assay with NCI/ADR-RES ovarian it was -13% (active).

With `C=C1c2c(C)nn(-c3ccc(S(N)(=O)=O)cc3)c2N(C)C23CC1C1(C)c4c(C)nn(-c5ccc(S(N)(=O)=O)cc5)c4N(C)C(C)(CC12)C3` (configuration not stated), the growth in the assay on SK-MEL-2 melanoma was 44.7%; in the assay with EKVX NSCLC, 29.6%; with SN12C renal, 32.4%; with UO-31 renal, 25.5%; in the assay with TK-10 renal, 46.6%; in the assay on ACHN renal, 14.1%. Also, the growth in the assay on CAKI-1 renal is 40.7%; with A498 renal it was 75.3%; in the assay on CCRF-CEM leukemia, 18.7%; with RPMI-8226 leukemia, -64% (active); in the assay on OVCAR-8 ovarian, 40.1%; with OVCAR-5 ovarian it was 64%. In addition, the growth is 39.3% in the assay with OVCAR-4 ovarian; 57.6% in the assay on SK-OV-3 ovarian; 49.1% in the assay with IGROV1 ovarian; 41.6% in the assay with OVCAR-3 ovarian; 54.3% with HS 578T breast; 79.2% in the assay on NCI/ADR-RES ovarian.
